Source: PubChem BioAssay AID504832 (National Center for Advancing Translational Sciences (NCATS), 2011)
Values joined by “and” are separate entries in the source; they are usually repeats but may differ in a detail not shown here. Equal values may be shown once. In all, about 310,000 compounds went through this assay and about 18,000 (5.8%) were called active. Another 22% or so got no clear call; they are omitted. Calls follow the shape of the dose curve; as a rule, active = well fitted inhibition curve with a large enough effect; inconclusive = small, poorly fitted or top-dose-only effect, or another doubt; inactive = no such curve, though single readings can be large or run the other way. Only a selection was taken, and actives are over-represented in it overall. The source holds several records for some structures; these can differ, active in one and inactive in another.
% is scaled to controls: 0 for no effect and ±100 for the full control effect; potency is read from the fitted curve at half-maximal effect.

Experiment: Primary qHTS for delayed death inhibitors of the malarial parasite plastid, 48 hour incubation
Details: P. falciparum luciferase growth in erythrocytes; series mostly up to 28.7 µM; activity change, negative = inhibition: at the top concentration
Method in brief: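 Cell-based growth assay: transgenic P. falciparum expressing firefly luciferase, cultured in red cells within RPMI 1640 containing 0.5% w/v Albumax, 24 mM bicarbonate and gentamycin. A drop in luciferase activity indicates inhibition.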
With `COc1cccc2[nH]c(C(=O)NCCc3ccccc3)cc12` the “activity change, negative = inhibition” value was 108% (inactive).
With `O=C(Nn1cc(C(=O)N2CCN(c3ccccc3F)CC2)c2ccccc2c1=O)c1cnccn1` the Potency was 10.4 µM (active).
With `CN(CC(=O)NCCc1ccc(F)cc1)CC(=O)Nc1ccc(F)c(F)c1F` the “activity change, negative = inhibition” value was -3.85% (inactive).
For `OC(Cn1c2ccccc2c2ccccc21)C[n+]1ccccc1` (stereo not given), the Potency was 7.38 µM (active).
In the case of `COc1ccc(Nc2nc(Cl)nc(NCc3ccco3)n2)cc1`, the “activity change, negative = inhibition” value was -11.9% (inactive).
For `COC(=O)CN(C(=S)Nc1ccc(Cl)cc1)C1CC(=O)N(c2ccc(OC)cc2)C1=O` (stereo not given), the “activity change, negative = inhibition” value was -15% (inactive).
For `Cc1ccc(-c2ccnc3[nH]n(-c4ccccc4)c(=O)c23)cc1`, the “activity change, negative = inhibition” value was 35.7% (inactive).
In the case of `Cc1csc(NC(=O)CSc2nc(=O)n(CCCN(C)C)c3c2CCC3)n1`, the “activity change, negative = inhibition” value was 11.7% (inactive).
For `Cc1c(C)c2cc3c4c(oc3c(C)c2oc1=O)CCCC4`, the “activity change, negative = inhibition” value was 22% (inactive).
For `Nc1nnc(SCC(=O)NCC(=O)Nc2ccc(F)c(F)c2F)s1`, the “activity change, negative = inhibition” value was 5.81% (inactive).
With `COC(c1ccccc1)(c1ccccc1)C(Oc1nc(C)cc(C)n1)C(=O)O` (stereo not given) the Potency was “inactive and 11.7 µM (active)”.
In the case of `Cc1ccc(NC(=O)CCCNC(=O)c2ccc(Cl)cc2)cc1S(=O)(=O)N1CCCCC1`, the “activity change, negative = inhibition” value was 6.37% (inactive).
In the case of `O=c1oc(/C=C/c2ccccc2)nc2ccccc12`, the “activity change, negative = inhibition” value was -17.6% (inactive).
In the case of `NC(=O)C1CCN(C(=O)COc2ccc3c4c(c(=O)oc3c2)CCC4)CC1`, the “activity change, negative = inhibition” value was -3.55% (inactive).
For `O=C(O)c1ccc2c(=O)n3c(nc2c1)/C(=C/c1ccc(OC(F)F)cc1OC(F)F)CC3`, the “activity change, negative = inhibition” value was -15.1% (inactive).
For `CCC(=O)c1ccc(OCC(=O)Nc2ccc3nc(C)sc3c2)cc1`, the “activity change, negative = inhibition” value was 57.5% (inactive).
In the case of `c1ccc(Cc2ccc(OCCn3ccnc3)cc2)cc1`, the Potency was 9.28 µM (active).
With `NC(=O)c1cc2ccccc2o/c1=N/NC(=O)c1cccc(F)c1` the “activity change, negative = inhibition” value was 59.4% (inactive).
In the case of `CCOc1ccc(CN(Cc2ccco2)C(c2cccs2)c2nnnn2C(C)(C)C)cc1` (stereo not given), the Potency was 3.29 µM (active).
For `COc1ccc(C(=O)CC(=O)C(=O)Nc2cc([N+](=O)[O-])ccc2OC)cc1`, the activity change, negative = inhibition was -19.7% [at 0.00184 µM] (inactive).
For `O=C(CCS(=O)(=O)c1ccccc1)NC1CCCC1`, the “activity change, negative = inhibition” value was 122% (inactive).
For `COc1ccccc1C(=O)NC(CCSC)C(=O)N1CCN(C(C)=O)CC1` (stereo not given), the “activity change, negative = inhibition” value was 0% (inactive).
For `O=C(O)[C@@H]1CCCN1c1ncnc2sc3c(c12)CCC3`, the “activity change, negative = inhibition” value was 6.15% (inactive).
For `CC(C)Cc1nc(Nc2ccc(S(=O)(=O)N3CCCC3)cc2)c2nnn(Cc3ccccc3)c2n1`, the Potency was 4.65 µM (active).
For `Cc1cccnc1CCNC(=O)C1CCC(=O)N(Cc2cccc(F)c2)C1` (stereo not given), the “activity change, negative = inhibition” value was 7.78% (inactive).
In the case of `Cc1ccc(C(=O)N2CC(=O)Nc3ccc(F)cc3C2c2ccc(F)cc2)cc1` (stereo not given), the “activity change, negative = inhibition” value was -27.6% (inactive).
With `COCCn1c(SCC(=O)Nc2ccc3c(c2)CCC3)nc2ccccc2c1=O` the “activity change, negative = inhibition” value was -17.9% (inactive).
In the case of `CC1CCN(C(=O)C2CCN(S(=O)(=O)N3CCC4(CC3)OCCO4)CC2)CC1`, the “activity change, negative = inhibition” value was -24.5% (inactive).
With `Cc1ccccc1NC(=O)CSc1nc2ccc(Nc3nc(N4CCOCC4)nc(N4CCOCC4)n3)cc2s1` the “activity change, negative = inhibition” value was -8.19% (inactive).
For `Nc1c(N(CCCO)C(=O)C2CCCC2)c(=O)[nH]c(=O)n1Cc1ccccc1`, the “activity change, negative = inhibition” value was 3.41% (inactive).
For `COCC1CCN(C(=O)C2CCC(=O)N(CC3CCCCC3)C2)CC1` (stereo not given), the “activity change, negative = inhibition” value was 3.07% (inactive).
In the case of `CC(=O)NCCc1ccc(S(=O)(=O)Nc2ccc(C)c(S(=O)(=O)N3CCOCC3)c2)cc1`, the “activity change, negative = inhibition” value was 0% (inactive).
In the case of `O=C(CN(C(=O)CNC(=O)c1cccs1)c1cccc(F)c1)NC1CCCCC1`, the “activity change, negative = inhibition” value was -4.17% (inactive).
In the case of `CSCCC(NC(=O)c1ccccc1)C(=O)N1CCCCCCC1` (stereo not given), the “activity change, negative = inhibition” value was -5.02% (inactive).
In the case of `C/C=C/C(=O)OCc1csc(CC(=O)Nc2ccccc2C)n1`, the “activity change, negative = inhibition” value was 24.7% (inactive).
For `Nc1cc(N)nc(SCc2cccc(F)c2)n1`, the “activity change, negative = inhibition” value was 59.5% (inactive).
For `CCc1ccc(OCC(=O)OC(C)C(=O)NC2CC2)cc1` (stereo not given), the “activity change, negative = inhibition” value was 75.2% (inactive).
With `O=C(CNC(=O)c1cccs1)N/N=C/c1cccc(Br)c1` the “activity change, negative = inhibition” value was 5.15% (inactive).
In the case of `O=C(Nc1ccccc1C(F)(F)F)N1CCCC1c1cccnc1` (stereo not given), the “activity change, negative = inhibition” value was 11% (inactive).
For `COc1cccc(-c2nc(CS(=O)CC(=O)NCc3ccc(F)cc3)c(C)o2)c1` (stereo not given), the “activity change, negative = inhibition” value was 27.8% (inactive).
In the case of `COc1ccc(CN2CCNC(=O)C2CC(=O)NCc2cn[nH]c2-c2ccccc2)c(F)c1` (stereo not given), the “activity change, negative = inhibition” value was -21.3% (inactive).
With `O=C1C=C(c2cccc(Br)c2)C[C@@H](c2ccc(F)cc2)C1` the Potency was 2.94 µM (active).
In the case of `CCOC(=O)c1cc(-c2ccccc2C)n(Cc2cc(C)no2)n1`, the “activity change, negative = inhibition” value was -12.3% (inactive).
For `O=C(Nc1ccnc(-c2ccncc2)n1)c1cccs1`, the Potency was 11.7 µM (active).
For `COc1ccc(CC(=O)Nc2ccc3c(c2)CCC3)cc1S(=O)(=O)N1CCOCC1`, the “activity change, negative = inhibition” value was -21.2% (inactive).
With `C=CCSc1nc2c(c(=O)[nH]c(=O)n2C)n1Cc1ccccc1` the “activity change, negative = inhibition” value was 29.2% (inactive).
In the case of `O=S(=O)(Nc1ccccc1)c1ccc(NS(=O)(=O)c2cccs2)cc1`, the “activity change, negative = inhibition” value was 4.5% (inactive).
With `Cc1sc2ncnc(Sc3nc4ccccc4s3)c2c1C` the Potency was 1.85 µM (active).
With `COc1ccc(OCc2cc(C(=O)N3CCCC3)no2)c2ccccc12` the “activity change, negative = inhibition” value was -19.2% (inactive).
For `Cc1cc(NC(=O)c2ccco2)c(=O)n(Cc2c(F)cccc2Cl)c1`, the “activity change, negative = inhibition” value was -0.249% (inactive).
In the case of `COC(=O)C1(C)NC(c2ccc(F)cc2)C2C(=O)N(c3ccccc3)C(=O)C21` (stereo not given), the “activity change, negative = inhibition” value was -30.6% (inactive).
For `CN(C)c1cccc(C(=O)N2CCC(n3nccc3NC(=O)C3CCOC3)CC2)c1` (stereo not given), the “activity change, negative = inhibition” value was -2.94% (inactive).
With `COc1ccc(-c2noc(CNC(=O)C(C)Oc3ccccc3)n2)cc1` (stereo not given) the “activity change, negative = inhibition” value was -23% (inactive).
With `Cc1ccc(CNC(=O)C(=O)c2cn(CC(=O)N3CCCC3)c3ccccc23)cc1` the “activity change, negative = inhibition” value was 12% (inactive).
In the case of `CC(=O)c1cccc(NC(=O)c2cc(C)nn2-c2ccccc2)c1`, the activity change, negative = inhibition was -2.83% [at 0.00184 µM] (inactive).
In the case of `Cc1ccc(Cn2c(SCC(=O)N/N=C/c3ccccc3OCC(=O)O)nc3ccccc32)cc1`, the “activity change, negative = inhibition” value was 7.08% (inactive).
For `CCOC(=O)C1=C(CC)Nc2ccccc2N=C1N`, the “activity change, negative = inhibition” value was 10.7% (inactive).
In the case of `Cc1cc(C(=O)CCC(=O)NNC(=O)c2ccccc2O)c(C)s1`, the “activity change, negative = inhibition” value was 0% (inactive).
With `CCOc1ccc(S(=O)(=O)Nc2ccc(C(=O)NCCCN3CCCC3=O)cc2)cc1` the “activity change, negative = inhibition” value was 9.13% (inactive).
With `COc1ccc(NS(=O)(=O)c2cccc3nsnc23)cc1Cl` the “activity change, negative = inhibition” value was -4.88% (inactive).
With `O=C(c1cnc(Cl)c(Cl)c1)N1CCN(S(=O)(=O)c2ccc(F)cc2)CC1` the “activity change, negative = inhibition” value was -5.82% (inactive).
With `O=C1[C@H]2[C@@H](c3ccc(Cl)cc3)N3C(=O)N(c4cccc(F)c4)C(=O)[C@@]3(Cc3ccccc3)[C@H]2C(=O)N1C1CCCCC1` the Potency was 9.28 µM (active).
In the case of `N#CCN(C(=O)COC(=O)C1CC2CCCC(C1)C2=O)c1ccccc1` (stereo not given), the “activity change, negative = inhibition” value was -0.813% (inactive).
With `Cc1cccc([C@@H]2[C@@H]3C(=O)N(Cc4ccccc4)C(=O)[C@@H]3[C@]3(Cc4ccc(Cl)cc4)C(=O)N(c4cccc(Cl)c4)C(=O)N23)c1` the Potency was 4.15 µM (active).
In the case of `CC(C)c1ccc(NC2CCCN(C(=O)c3ccncc3)C2)cc1` (stereo not given), the Potency was 5.86 µM (active).
